Records with an inconclusive call do not appear. Active and inactive are the calls of the source.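 The calls were made as follows, unless noted: active = inhibition over a set limit, the all-compound mean plus 3 SD, in both replicate runs; inconclusive = over that limit in just one replicate run; inactive = at or under that limit in both runs.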
How the values were obtained:
[1] = reducers of endogenous Her2 protein level, primary screen, SKBR3 breast tumor cells, AlphaScreen, ATP viability (AID 461;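 active = Her2 level under about 52% in both replicate screens, with viability over 70% of control, limit read from the data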;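 as to Her2 level: lower value means less Her2 protein in the cells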;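 as to viability: percent of carrier control wells set as 100% viability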); conditions: 18-24 h, measured here: SKBR3 viability, ATP luminescence, at 10 µM
[2] = molecular target: Receptor tyrosine-protein kinase erbB-2 (Homo sapiens) (UniProt P04626); assay: as above; conditions: 18-24 h, at 10 µM, stronger effect = lower value
[3] = SK-BR-3 cell growth inhibitors, pilot screen, 24 h, human (AID 572;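 active = viability at or below 10% of carrier control in both of two separate runs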;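 also: compound exposure lasted between 18 and 24 h rather than exactly 24 h; 100% = carrier-treated control wells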); conditions: SK-BR-3 viability, CellTiter-Glo luminescence, at 10 µM, stronger effect = lower value
[4] = HUVEC growth inhibition – cell-based, human, primary screen (AID 575;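 active = viability at or below 30% in both replicate assays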;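 also: 100% = median of untreated cell wells with 0.1% DMSO on each plate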); conditions: HUVEC proliferation, CellTiter-Glo luminescence, 72 h; at 10 µM; stronger effect = lower value
[5] = growth inhibitors of H69AR lung tumor, primary screen, human, duplicate replicates (AID 580;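 active = viability at or under a set limit in both replicates, limit being median viability minus 3 SD, cut at about 48% in these data, passing the limit was not always enough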;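 also: 100% = mean luminescence of untreated wells and 0% = no signal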); conditions: H69AR lung tumor cells viability, ATP luminescence, 72 h; at 10 µM; stronger effect = lower value
[6] = reversal of MRP1-mediated doxorubicin resistance, pilot screen, H69AR cells, doxorubicin co-treatment (AID 601;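 active = viability loss from added drug above about 55%, and viability with drug at most 40%, in both replicates, limit read from the data, passing the limit was not always enough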); conditions: CellTiter-Glo, 72 h, at 10 µM; for differential viability (reversal): stronger effect = higher value
[7] = 384-well plate pilot, post-Golgi transport modulator project, inhibition of yeast transport mutant growth (AID 636; in the data active = inhibition above about 31%); conditions: absorbance 615 nm, about 18 h, stronger effect = higher value
[8] = growth suppression of yeast trafficking mutant, preliminary HTS, modulators of trafficking downstream of Golgi apparatus project, 1536-format plate, OD 615 nm (AID 637; in the data active = inhibition above about 30%); conditions: yeast transport mutant growth, absorbance 615 nm, 18 h; stronger effect = higher value
[9] = OD615 S. cerevisiae growth inhibition, permissive medium, pilot counter-assay, permissive growth control for S. cerevisiae lifespan shortening project (AID 705;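 active = growth inhibition above 25% in both replicates, a cutoff set 3 SD above the mean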); conditions: OD615, 24 h, at 10 µM, stronger effect = higher value
[10] = Restrictive medium S. cerevisiae growth inhibition, OD615, pilot screen of yeast lifespan reduction project, restrictive growth control (AID 706;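 active = growth inhibition above a set limit, 3 SD over mean compound inhibition, in both replicates, cut at about 43% in these data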;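 also: modified DeaD lifespan yeast strain shifted to restrictive glucose medium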); conditions: OD615, 48 h, at 10 µM, stronger effect = higher value
[11] = viability gain of MRP-1-high H69AR cells under doxorubicin, pilot screen, MRP-1 activator project, CellTiter-Glo, duplicate (AID 807;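 active = viability increase at or above a cutoff of the median across tested compounds plus 3 SD, cut at about 8.5% in these data, passing the limit was not always enough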;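 also: compound pretreatment 18-22 h then 72 h combined with doxorubicin; 0% = doxorubicin alone and 100% = vehicle without doxorubicin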); conditions: H69AR viability with doxorubicin, CellTiter-Glo luminescence; at 10 µM; stronger effect = higher value
[12] = growth suppression of beta-catenin knockout HCT116, pilot screen, human colon tumor cells (AID 823;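 active = cell viability at or below a set limit in both duplicate runs, the limit being the all-compound median minus 4 SD, cut at about 23% in these data, passing the limit was not always enough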;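 also: 0% = wells killed by 20 µM Hyamine and 100% = untreated DMSO cell wells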); conditions: CellTiter-Glo, 60 h, at 10 µM, stronger effect = lower value
[13] = growth suppression of PTEN-deleted HCT116, pilot screen, cell-based, HCT116 clonal line, CellTiter-Glo (AID 824;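 active = viability at or below 27.92% in each of two runs, the all-compound median minus 4 SD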;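 also: 0% = 20 µM Hyamine control and 100% = vehicle cell control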); conditions: 60 h, at 10 µM, stronger effect = lower value
[14] = inhibitors of the yeast RAM network, pilot screen, dse1pr::URA3 reporter, 5-FOA selection (AID 869);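 also: 0% = DMSO wells with no growth and 100% = 10 µM 1-NA-PP1 with full growth; RAM network block rescues cells from 5-FOA so hits raise OD615 growth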; conditions: S. cerevisiae dse1pr::URA3 5-FOA growth, OD615, 2 d; at 10 µM; stronger effect = higher value; strain carries analog-sensitive mutant Cbk1 kinase
[15] = RAM signaling pathway blockade in yeast – S. cerevisiae, Pdr1DBD-CYC8 efflux-inhibited sensitized strain, primary screen (AID 1298;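 active = RAM network inhibition above 8.4% in each of two replicates, 3 SD over the compound average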;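 also: 0% = DMSO untreated cells without growth and 100% = 10 µM 1-NA-PP1 full growth; higher means more yeast growth rescued from 5-FOA killing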); conditions: S. cerevisiae cbk1-as DSE1-URA3 strain, 5-FOA growth OD615, 2 d; at 50 µM; stronger effect = higher value
[16] = H69AR cells + 2 uM doxorubicin, measured here: viability with 2 uM doxorubicin, stronger effect = lower value
[17] = H69AR cells, compound alone cytotoxicity

Sequence of Receptor tyrosine-protein kinase erbB-2 (Homo sapiens) (P04626 whole entry, looked up): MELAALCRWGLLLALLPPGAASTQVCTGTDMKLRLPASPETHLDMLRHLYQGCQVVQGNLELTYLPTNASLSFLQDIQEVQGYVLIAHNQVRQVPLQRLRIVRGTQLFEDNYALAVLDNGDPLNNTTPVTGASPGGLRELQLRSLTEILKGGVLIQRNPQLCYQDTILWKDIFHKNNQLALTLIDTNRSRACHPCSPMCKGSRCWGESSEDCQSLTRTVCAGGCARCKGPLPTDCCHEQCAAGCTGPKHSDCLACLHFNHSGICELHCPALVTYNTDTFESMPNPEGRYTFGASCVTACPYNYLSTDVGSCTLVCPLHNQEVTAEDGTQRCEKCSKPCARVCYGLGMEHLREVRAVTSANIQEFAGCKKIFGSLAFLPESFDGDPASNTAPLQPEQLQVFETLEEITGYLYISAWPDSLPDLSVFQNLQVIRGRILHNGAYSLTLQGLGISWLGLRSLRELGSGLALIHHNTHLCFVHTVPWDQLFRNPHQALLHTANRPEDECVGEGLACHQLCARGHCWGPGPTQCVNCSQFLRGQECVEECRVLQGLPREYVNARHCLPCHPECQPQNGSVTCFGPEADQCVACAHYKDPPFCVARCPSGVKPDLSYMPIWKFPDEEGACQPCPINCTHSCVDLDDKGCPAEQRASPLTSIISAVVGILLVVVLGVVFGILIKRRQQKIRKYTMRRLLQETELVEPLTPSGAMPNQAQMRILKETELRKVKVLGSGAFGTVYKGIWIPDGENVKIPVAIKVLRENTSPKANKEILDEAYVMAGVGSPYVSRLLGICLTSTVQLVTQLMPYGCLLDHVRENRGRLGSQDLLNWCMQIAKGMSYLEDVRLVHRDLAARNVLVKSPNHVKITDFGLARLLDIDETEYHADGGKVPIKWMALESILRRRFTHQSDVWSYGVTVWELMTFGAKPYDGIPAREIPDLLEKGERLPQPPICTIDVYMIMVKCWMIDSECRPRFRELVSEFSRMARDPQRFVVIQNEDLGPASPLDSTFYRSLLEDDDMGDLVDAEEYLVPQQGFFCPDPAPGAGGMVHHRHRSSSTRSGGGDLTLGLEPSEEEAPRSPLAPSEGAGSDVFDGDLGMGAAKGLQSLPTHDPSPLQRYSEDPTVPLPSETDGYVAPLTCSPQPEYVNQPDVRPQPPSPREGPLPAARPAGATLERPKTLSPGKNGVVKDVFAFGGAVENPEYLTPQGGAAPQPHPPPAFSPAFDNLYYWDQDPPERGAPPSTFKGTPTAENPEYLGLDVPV

Structure (SMILES) | viability [1] [%] | Her2 level [2] | viability [3] | viability [4] | viability [5] | differential viability (reversal) ([6]; H69AR cells + 2 uM doxorubicin) | viability [6, 16] [%] | viability [6, 17] [%] | inhibition [7] | inhibition [8] | growth inhibition [9] | growth inhibition [10] | viability increase [11] | viability [12] | viability [13] | inhibition [14] | RAM network inhibition [15]
COCCNC(=O)Cn1cc2c(n1)CCCCC2 | 93.5 | 101% (inactive) | 93.5% (inactive) | 112% (inactive) | 95.7% (inactive) | 7.38% (inactive) | 88.3 | 95.7 | -1.41% (inactive) | -1% (inactive) | -8.06% (inactive) | 5.06% (inactive) | 0.1% (inactive) | 104% (inactive) | 96.5% (inactive) | 3.16% (inactive) | 5.21% (inactive)
O=C(Cn1cc2c(n1)CCCCC2)N1CCc2ccccc2C1 | 116 | 114% (inactive) | 116% (inactive) | 95% (inactive) | 92.9% (inactive) | 3.17% (inactive) | 89.8 | 92.9 | -2.18% (inactive) | -3% (inactive) | 7.48% (inactive) | 10.6% (inactive) | 1.54% (inactive) | 86.2% (inactive) | 84.7% (inactive) | 1.98% (inactive) | 6.93% (inactive)
CCOC(=O)N1CCN(C(=O)c2ccc(CS(=O)(=O)c3c(Cl)cccc3Cl)o2)CC1 | 114 | 128% (inactive) | 114% (inactive) | 107% (inactive) | 96.5% (inactive) | -4.92% (inactive) | 101 | 96.5 | -3.07% (inactive) | -3.33% (inactive) | -9.35% (inactive) | -14% (inactive) | -2.77% (inactive) | 107% (inactive) | 100% (inactive) | 0.365% (inactive) | 1.21% (inactive)
COc1cccc(/C=N/n2cnnc2)c1OCc1ccccc1 | 98 | 104% (inactive) | 98% (inactive) | 93.2% (inactive) | 97.8% (inactive) | 7.02% (inactive) | 90.8 | 97.8 | 0% (inactive) | -0.16% (inactive) | -14.7% (inactive) | -17% (inactive) | -0.6% (inactive) | 107% (inactive) | 98.9% (inactive) | 0.69% (inactive) | -1.19% (inactive)
Cc1nnc(SCCn2c(N3CCC(Cc4ccccc4)CC3)nc3c2c(=O)[nH]c(=O)n3C)s1 | 82.5 | 93.5% (inactive) | 82.5% (inactive) | 78.1% (inactive) | 79.4% (inactive) | 8.24% (inactive) | 71.1 | 79.4 | -5.21% (inactive) | -5.56% (inactive) | -2.44% (inactive) | 5.62% (inactive) | -4.95% (inactive) | 78.6% (inactive) | 75.7% (inactive) | 3.93% (inactive) | 5.98% (inactive)
C=CCc1ccccc1OCCCCN1CCCC1 | 70.5 | 101% (inactive) | 70.5% (inactive) | 77.1% (inactive) | 83.3% (inactive) | -1.74% (inactive) | 85.1 | 83.3 | -9.05% (inactive) | -1.31% (inactive) | 7.25% (inactive) | -3.4% (inactive) | -7.03% (inactive) | 77.1% (inactive) | 80.8% (inactive) | 0.91% (inactive) | 1.88% (inactive)
Cc1cccc(Cn2c(SCC(=O)Nc3ccccc3)nc3c2c(=O)[nH]c(=O)n3C)c1 | 81.5 | 97% (inactive) | 81.5% (inactive) | 93.9% (inactive) | 81.8% (inactive) | -0.02% (inactive) | 81.8 | 81.8 | -1.33% (inactive) | 0% (inactive) | -12.4% (inactive) | -8.03% (inactive) | -1.01% (inactive) | 91% (inactive) | 71% (inactive) | 1.79% (inactive) | 5.01% (inactive)
CCOC(=O)N1CCC(c2cc(=O)n3[nH]cc(C(=O)OC)c3n2)CC1 | 94.5 | 101% (inactive) | 94.5% (inactive) | 92.1% (inactive) | 92.2% (inactive) | 9.5% (inactive) | 82.7 | 92.2 | -4% (inactive) | 0.83% (inactive) | 2.45% (inactive) | 9.29% (inactive) | -0.6% (inactive) | 88.8% (inactive) | 101% (inactive) | 0.045% (inactive) | 0.56% (inactive)
O=S(=O)(c1ccccc1)N1CCN(S(=O)(=O)c2ccccc2)C1 | 83.5 | 102% (inactive) | 83.5% (inactive) | 97.5% (inactive) | 95.8% (inactive) | 7.07% (inactive) | 88.7 | 95.8 | -3.21% (inactive) | -4.5% (inactive) | -7.65% (inactive) | 6.15% (inactive) | -1.27% (inactive) | 93.8% (inactive) | 93.5% (inactive) | -0.14% (inactive) | 3.22% (inactive)

From PubChem BioAssay
